Results on 41 molecules are retold here after PubChem BioAssay (NCATS).

For some assays here: Results with a measured potency or affinity are listed apart. Activity calls are given as the source filed them.

The conditions of test [1]: Ebola virus entry assay, ratio channel.
The conditions of test [2]: Ebola virus entry assay, reporter ratio channel; AC50: Channel type: primary unless noted; outcome: Channel type: primary unless noted.
The conditions of test [3]: Ebola virus entry assay, blue channel (ratio component).
For test [4] the following is noted: Ebola virus entry assay, green channel fluorescence.
For test [5] the following is noted: Ebola virus entry assay, blue channel fluorescence.
For test [6] the following is noted: Ebola virus entry cell assay, ratio channel.
The conditions of test [7]: Ebola virus entry reporter assay, green channel fluorescence.
Test [8] can be described thus: Immunotoxin (HA22) sensitization/mitigation study. Vehicle arm (PBS) (AID 1159510). Further: potency means the concentration at half of the fitted maximal effect. Particulars: cancer cells viability with PBS vehicle (HA22 study); series mostly up to 46.1 µM.
Test [9] can be described thus: Immunotoxin (SS1P) sensitization/mitigation study. Vehicle arm (DMEM) (AID 1159513). Further: potency means the concentration at half of the fitted maximal effect. The following applies: cell viability with vehicle (DMEM); series mostly up to 46.1 µM.
Test [10] in a line: High-throughput drug toxicity screening in the BPDCN cell line Gen2.2 (AID 1224824).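 Further: cells exposed to compounds for 48 h before reading.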 Particulars: Gen2.2 BPDCN cells; at 45.8 µM (top of the series) unless noted. The gist of the method: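 Seed 500 exponentially growing Gen2.2 cells/well; add compounds by pin tool; incubate 48 h, 37 °C, 5% CO2; add CellTiter-Glo, 15 min RT; read luminescence. % activity vs DMSO (100%) and bortezomib (0%).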

With `CN(C)[C@@H]1C(=O)C(C(N)=O)=C(O)[C@@]2(O)C(=O)C3=C(O)c4c(O)cccc4C[C@H]3C[C@@H]12`, the AC50 in [1] and in test [2] was 17.8 µM (active) each time. Besides, in test [3], the outcome was inactive.
In the case of `COC(=O)[C@@H]1[C@H]2C[C@H]3c4[nH]c5ccccc5c4CCN3C[C@@H]2CC[C@@H]1O`, the result in test [1], in [2] and in test [3] was inactive.
Regarding `CNNCc1ccc(C(=O)NC(C)C)cc1`, the call in test [4], in test [5], in [2], in [3] and in [6] was inactive.
In the case of `CCC1=C(C)CN(C(=O)NCCc2ccc(S(=O)(=O)NC(=O)NC3CCC(C)CC3)cc2)C1=O` (configuration not stated), the molecule was classed as inactive in test [4], in test [5], in test [2], in test [3], in [7] and in test [6].
`CCS(=O)(=O)CCn1c([N+](=O)[O-])cnc1C`: the molecule was classed as inactive in [4], in [5], in test [2], in test [3], in [7] and in test [6].
With `O=P1(N(CCCl)CCCl)NCCCO1` (configuration not stated), the molecule was classed as inactive in test [4], in test [5], in test [2], in [3], in test [7] and in test [6]. The Potency result in test [8] and in [9] was “inactive” in each case. In test [10], the cell viability, % of control (lower = more cytotoxic) is 17%.
On to `CN/C(=C\[N+](=O)[O-])NCCSCc1csc(CN(C)C)n1`, for which the molecule was classed as inactive in test [4], in test [5], in test [2], in test [3] and in test [6].
Turning to `NC(N)=Nc1nc(CSCC/C(N)=N/S(N)(=O)=O)cs1`, the molecule was called inactive in test [4], in [5], in [2], in [3] and in [6].
Turning to `Cc1noc(NS(=O)(=O)c2ccc(N)cc2)c1C`, the call in [4], in test [5], in test [2], in test [3], in test [7] and in test [6] was inactive.
`COc1ccccc1N1CCN(CCCCNC(=O)c2ccc(-c3ccc(C(C)=O)cc3)cc2)CC1`: the outcome in test [1], in [2] and in test [3] was inactive.
For `Cc1nnc(SCC2=C(C(=O)O)N3C(=O)[C@@H](NC(=O)Cn4cnnn4)[C@H]3SC2)s1`, the outcome in test [4], in [5], in [2], in test [3] and in [6] was inactive.
Consider `O=C1CN(/N=C/c2ccc([N+](=O)[O-])o2)C(=O)N1`, for which the outcome in test [4], in test [5], in test [2], in [3] and in [6] was inactive.
`COc1ccc(C(=O)c2ccccc2O)c(O)c1`: the outcome in test [4] was inactive.
Regarding `COc1cccc2c1C(=O)c1c(O)c3c(c(O)c1C2=O)C[C@@](O)(C(=O)CO)CC3OC1CC(N2CCOC(OC)C2)C(O)C(C)O1` (some centres not stated), the result in [1] and in test [3] was inactive. Moreover, the AC50 (in general, the concentration at which the activity in the assay is half-maximal) in test [2] was 31.6 µM (active).
In the case of `COc1ccc(C(=O)c2ccccc2)c(O)c1`, the outcome in test [1], in [2] and in test [3] was inactive.
Consider `CCCCN(CCCC)CCCOC(=O)c1ccc(N)cc1`, for which the AC50 in test [1] and in [2] was 8.91 µM (active) each time. For the same molecule, in test [3], the outcome was inactive.
With `NC(=O)COCCN1CCN(C(c2ccccc2)c2ccc(Cl)cc2)CC1` (configuration not stated), the outcome in test [4], in test [5], in test [2], in [3], in test [7] and in test [6] was inactive.
Turning to `Nc1nc2ccc(OC(F)(F)F)cc2s1`, the result in [4], in [5], in test [2], in test [3], in test [7] and in test [6] was inactive. Also, the Potency in [8] was 23.5 µM (active).
Consider `CC(CCc1ccc(O)cc1)NCCc1ccc(O)c(O)c1` (configuration not stated), for which the molecule was called inactive in test [4], in test [5], in [2], in test [3], in test [7] and in [6].
In the case of `CC1COc2c(N3CCN(C)CC3)c(F)cc3c(=O)c(C(=O)O)cn1c23` (configuration not stated), the result in [4], in [5], in [2], in [3], in [7] and in test [6] was inactive.
In the case of `CN(c1nccc(=O)[nH]1)C1CCN(c2nc3ccccc3n2Cc2ccc(F)cc2)CC1`, the outcome in test [1], in test [2] and in test [3] was inactive.
As to `O=C(CCCN1CCC2(CC1)C(=O)NCN2c1ccccc1)c1ccc(F)cc1`, in test [4], the result was inactive.
In the case of `O=c1c(C2CC(c3ccc(-c4ccc(Br)cc4)cc3)Cc3ccccc32)c(O)sc2ccccc12` (configuration not stated), the outcome in test [1], in test [2] and in [3] was inactive.
Take `CC(NC(C)(C)C)C(=O)c1cccc(Cl)c1` (configuration not stated): the molecule was called inactive in test [4], in test [5], in test [2], in [3], in test [7] and in test [6]. Further, the cell viability, % of control (lower = more cytotoxic) in test [10] was found to be 145%.
As to `C=CCC1([C@H](C)CCC)C(=O)NC(=O)NC1=O`, the outcome in [4], in test [5], in [2], in test [3] and in [6] was inactive.
As to `CNCCCC12CCC(c3ccccc31)c1ccccc12`, the AC50 in test [1] and in test [6] was 3.16 µM (active) throughout. Moreover, the outcome in test [2] was “inactive [Channel type: confirmation]”. In addition, in [3], the outcome was inactive.
As to `Cn1nnc2c(C(N)=O)ncn2c1=O`, the molecule was classed as inactive in test [4], in [5], in test [2], in test [3] and in test [6].
Turning to `NC(=O)c1cnccn1`, the molecule was classed as inactive in test [4], in test [5], in [2], in test [3] and in test [6].
Turning to `COc1ccc2c(c1)c(CC(=O)OC/C=C(\C)CC/C=C(\C)CCC=C(C)C)c(C)n2C(=O)c1ccc(Cl)cc1`, the result in test [1], in test [2] and in test [3] was inactive.
Take `CC(O)(P(=O)(O)O)P(=O)(O)O`: the molecule was called inactive in test [4], in test [5], in [2], in test [3], in test [7] and in test [6].
As for `S=c1nc[nH]c2nc[nH]c12`, the molecule was classed as inactive in test [4], in test [5], in [2], in [3], in [7] and in [6]. Further, the Potency in test [8] and in [9] was 0.605 µM (active) in each case.
Take `CN1C(C(=O)Nc2ccccn2)=C(O)c2ccccc2S1(=O)=O`: the call in test [4], in test [5], in test [2], in [3] and in test [6] was inactive.
As to `Nc1ccc(S(=O)(=O)c2ccc(N)cc2)cc1`, the call in [4], in test [5], in [2], in test [3], in [7] and in test [6] was inactive.
On to `C#C[C@]1(O)CC[C@H]2[C@@H]3CCc4cc(OC5CCCC5)ccc4[C@H]3CC[C@@]21C`, for which the AC50 in test [1] and in test [2] was 5.01 µM (active) each time. Further, the outcome in [3] was inactive.
Turning to `Clc1ccc2nsnc2c1NC1=NCCN1`, the molecule was classed as inactive in test [4], in test [5], in test [2], in test [3] and in test [6].
On to `NC(=O)CC[C@@H]1NC(=O)[C@H](Cc2ccccc2)NC(=O)[C@H](Cc2ccc(O)cc2)NC(=O)CCSSC[C@@H](C(=O)N2CCC[C@H]2C(=O)N[C@@H](CCCN=C(N)N)C(=O)NCC(N)=O)NC(=O)[C@H](CC(N)=O)NC1=O`, for which the molecule was called inactive in test [4], in [5], in test [2], in test [3] and in test [6].
Consider `C[C@H]1[C@@H]2Cc3ccc(O)cc3[C@@]1(C)CCN2C`, for which the outcome in test [1] and in test [2] was inactive.
As for `Nc1nc(Cl)nc2c1ncn2[C@@H]1O[C@H](CO)[C@@H](O)[C@@H]1F`, the call in test [5] and in [6] was inactive.
In the case of `C[N+](C)(C)CC(O)CC(=O)[O-]` (configuration not stated), the molecule was classed as inactive in [5] and in test [6].
In the case of `N#CSCC(=O)O`, the call in test [4], in [2] and in test [3] was inactive.
Take `Cc1[nH]cnc1-c1ccc(Cl)cc1`: the call in [4], in [2] and in test [3] was inactive.
